From PubChem BioAssay
Activity calls are given as the source filed them.

Assays:
[1] = binders of probe aFSTL3 on microarray, primary screen, stem cell growth factor project, biochemical, small-molecule microarray, fluorescence 635/667 (AID 1064); conditions: higher = more signal;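 note: measures binding of the biotinylated anti-FSTL3 antibody to printed compounds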
[2] = binders from COS7 lysate, DM2A8 probe, primary screen, torsin A project, cell lysate, small-molecule microarray, fluorescence 635/667 (AID 1065); conditions: higher = more signal, COS7 lysate expressing mutant human TOR1A
[3] = binders of probe aFGF2 on microarray, primary screen, stem cell growth factor project, biochemical, small-molecule microarray, fluorescence 635/667 (AID 1067); conditions: higher = more signal;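 note: measures binding of biotinylated aFGF2 protein to printed compounds on slides; z-score merges feature fluorescence and signal-to-noise across triplicate slides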
[4] = binders of probe aFGF10 on microarray, primary screen, stem cell growth factor project, biochemical, small-molecule microarray, fluorescence 635/667 (AID 1071); conditions: higher = more signal;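 note: score merges 667 nm spot intensity and signal to noise from triplicate slides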
[5] = target: Neurogenic locus notch homolog protein 2 (Homo sapiens) (UniProt Q04721); assay: Notch2 binders on small-molecule microarrays, primary screen, biochemical, small-molecule microarray, 635 nm fluorescence, stem cell growth factors (AID 1073); conditions: Notch2 binding, higher = more signal
[6] = target: Pro-neuregulin-1, membrane-bound isoform (Homo sapiens) (UniProt Q02297); assay: NRG1 binders on small-molecule microarrays, primary screen, psychiatric disease protein project, biochemical, small-molecule microarray, fluorescence 635/667 (AID 1075); conditions: NRG1 binding, 635 nm fluorescence, higher = more signal;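 note: score combines 667 nm spot fluorescence with signal to noise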
[7] = test system: Neuregulin-1 EGF-like domain; assay: binders of neuregulin-1 EGF-like domain, primary screen, biochemical, small-molecule microarray, 635 nm fluorescence (AID 1081); conditions: small-molecule microarray binding, higher = more signal;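 note: binding of the protein to compounds printed on small-molecule microarray slides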
[8] = FRG1 promoter luciferase signal modulators, primary screen, FRG1 inhibition for FSHD, cell-based, C2C12 myotubes, firefly/Renilla luciferase, luminescence (AID 1084); conditions: higher = more signal, called active from +8 up or from −8 down
[9] = binders of probe aFST on microarray, primary screen, stem cell growth factor project, biochemical, small-molecule microarray, fluorescence 635/667 (AID 1086); conditions: higher = more signal;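 note: score merges 667 nm fluorescence with signal-to-noise of each printed compound spot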
[10] = binders of probe aHhip on microarray, primary screen, stem cell growth factor project, biochemical, small-molecule microarray, fluorescence 635/667 (AID 1087); conditions: higher = more signal;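 note: score merges spot fluorescence at 667nm with spot signal to noise ratio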
[11] = test system: PRMT1 (protein arginine N-methyltransferase 1); assay: PRMT1 binders on small-molecule microarrays, primary screen, biochemical, small-molecule microarray, 635 nm fluorescence (AID 1088); conditions: small-molecule microarray binding, higher = more signal;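 note: binding of Prmt1 protein to compounds spotted on small-molecule microarray slides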
[12] = yeast growth modulation, basal conditions, primary screen, YJM789 clinical isolate, OD600, 24 h (AID 1089);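 note: growth of clinical yeast isolate S. cerevisiae YJM 789 seeded 1000 cells per well; test concentration not given here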; conditions: S. cerevisiae YJM789 growth, higher = more signal, called active from +8 up or from −8 down
[13] = fission yeast growth modulation, primary screen, strain 972, OD600, 24 h, no modulator (AID 1090);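 note: basal condition with compound alone and no growth modifier present; test concentration not given here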; conditions: S. pombe 972 growth, higher = more signal, called active from +8 up or from −8 down
[14] = S. cerevisiae growth modulation with rapamycin, primary screen, strain BY4716, OD600, 96 h (AID 1091); conditions: higher = more signal, called active from +8 up or from −8 down; note: test concentration not given here
[15] = target: Torsin-1A-interacting protein 2 (Homo sapiens) (UniProt Q8NFQ8); assay: LULL1 binders on small-molecule microarray, primary screen, cell lysate, human LULL1 lysate, 635/667 nm fluorescence (AID 1092); conditions: hLULL1 lysate binding, 635 nm fluorescence, higher = more signal;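 note: probe is lysate of COS7 cells overexpressing human LULL1; score merges per-feature 667 nm fluorescence with signal-to-noise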
[16] = E. coli growth modulation, two-sided OD650, primary screen, E. coli filamentation project, strain DRC41, 24 h (AID 1093); conditions: OD650, 24 h, higher = more signal, called active from +8 up or from −8 down;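 note: MC1000 strain lacking acrAB efflux and sulA so SOS filamentation is blocked; test concentration not given here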
[17] = small-molecule microarray binders of probe aLefty2, primary screen, biochemical, biotinylated probe, 635/667 nm fluorescence (AID 1094); conditions: higher = more signal;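 note: score merges spot fluorescence near 667 nm with spot signal-to-noise ratio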
[18] = test system: Noggin (protein binding on small-molecule microarray); assay: Noggin binders on small-molecule microarray, primary screen, biochemical, 635/667 nm fluorescence (AID 1095); conditions: 635 nm fluorescence, higher = more signal;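 note: score merges 667 nm feature fluorescence with signal to noise over triplicate slides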
[19] = target: Neurogenic locus notch homolog protein 3 (Homo sapiens) (UniProt Q9UM47); assay: NOTCH3 binders on small-molecule microarray, primary screen, biochemical, 635/667 nm fluorescence (AID 1096); conditions: NOTCH3 binding, 635 nm fluorescence, higher = more signal
[20] = small-molecule microarray binders of probe aEGFR, primary screen, biochemical, biotinylated probe, 635/667 nm fluorescence (AID 1097); conditions: higher = more signal;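 note: probe is a biotinylated anti-EGFR antibody binding compounds printed on slides; score combines fluorescence near 667 nm and signal to noise of each spot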

Chain of Torsin-1A-interacting protein 2 (Homo sapiens) (Q8NFQ8 whole entry, looked up): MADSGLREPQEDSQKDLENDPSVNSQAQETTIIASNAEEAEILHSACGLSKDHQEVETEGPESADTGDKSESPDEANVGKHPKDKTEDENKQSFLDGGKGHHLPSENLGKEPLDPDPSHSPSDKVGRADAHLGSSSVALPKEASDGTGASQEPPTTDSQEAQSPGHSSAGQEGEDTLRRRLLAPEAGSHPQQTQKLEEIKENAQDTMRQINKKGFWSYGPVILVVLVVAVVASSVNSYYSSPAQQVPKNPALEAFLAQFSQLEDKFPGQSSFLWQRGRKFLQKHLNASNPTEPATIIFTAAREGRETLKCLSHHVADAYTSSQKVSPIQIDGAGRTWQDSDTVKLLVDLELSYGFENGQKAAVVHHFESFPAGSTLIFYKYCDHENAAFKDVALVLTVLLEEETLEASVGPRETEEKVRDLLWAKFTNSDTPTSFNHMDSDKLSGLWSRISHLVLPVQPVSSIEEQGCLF
Chain of Pro-neuregulin-1, membrane-bound isoform (Homo sapiens) (Q02297 whole entry, looked up, the tested form may be a part, canonical isoform): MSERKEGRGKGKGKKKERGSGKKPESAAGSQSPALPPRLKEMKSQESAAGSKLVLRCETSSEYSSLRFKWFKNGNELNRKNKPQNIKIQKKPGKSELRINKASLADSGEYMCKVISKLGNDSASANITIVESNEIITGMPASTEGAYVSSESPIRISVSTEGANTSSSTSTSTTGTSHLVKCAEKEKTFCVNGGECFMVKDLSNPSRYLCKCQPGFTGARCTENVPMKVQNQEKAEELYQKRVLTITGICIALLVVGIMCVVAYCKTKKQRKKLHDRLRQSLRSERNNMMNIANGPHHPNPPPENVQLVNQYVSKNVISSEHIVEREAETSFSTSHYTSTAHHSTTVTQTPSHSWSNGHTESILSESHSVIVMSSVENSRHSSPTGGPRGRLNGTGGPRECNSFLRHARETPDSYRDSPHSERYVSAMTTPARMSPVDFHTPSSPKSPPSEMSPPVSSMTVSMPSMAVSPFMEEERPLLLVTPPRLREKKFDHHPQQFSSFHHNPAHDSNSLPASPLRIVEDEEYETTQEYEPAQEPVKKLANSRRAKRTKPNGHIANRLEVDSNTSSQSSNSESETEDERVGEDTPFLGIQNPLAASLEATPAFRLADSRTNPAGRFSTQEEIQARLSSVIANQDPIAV
Chain of Neurogenic locus notch homolog protein 3 (Homo sapiens) (Q9UM47 whole entry, looked up): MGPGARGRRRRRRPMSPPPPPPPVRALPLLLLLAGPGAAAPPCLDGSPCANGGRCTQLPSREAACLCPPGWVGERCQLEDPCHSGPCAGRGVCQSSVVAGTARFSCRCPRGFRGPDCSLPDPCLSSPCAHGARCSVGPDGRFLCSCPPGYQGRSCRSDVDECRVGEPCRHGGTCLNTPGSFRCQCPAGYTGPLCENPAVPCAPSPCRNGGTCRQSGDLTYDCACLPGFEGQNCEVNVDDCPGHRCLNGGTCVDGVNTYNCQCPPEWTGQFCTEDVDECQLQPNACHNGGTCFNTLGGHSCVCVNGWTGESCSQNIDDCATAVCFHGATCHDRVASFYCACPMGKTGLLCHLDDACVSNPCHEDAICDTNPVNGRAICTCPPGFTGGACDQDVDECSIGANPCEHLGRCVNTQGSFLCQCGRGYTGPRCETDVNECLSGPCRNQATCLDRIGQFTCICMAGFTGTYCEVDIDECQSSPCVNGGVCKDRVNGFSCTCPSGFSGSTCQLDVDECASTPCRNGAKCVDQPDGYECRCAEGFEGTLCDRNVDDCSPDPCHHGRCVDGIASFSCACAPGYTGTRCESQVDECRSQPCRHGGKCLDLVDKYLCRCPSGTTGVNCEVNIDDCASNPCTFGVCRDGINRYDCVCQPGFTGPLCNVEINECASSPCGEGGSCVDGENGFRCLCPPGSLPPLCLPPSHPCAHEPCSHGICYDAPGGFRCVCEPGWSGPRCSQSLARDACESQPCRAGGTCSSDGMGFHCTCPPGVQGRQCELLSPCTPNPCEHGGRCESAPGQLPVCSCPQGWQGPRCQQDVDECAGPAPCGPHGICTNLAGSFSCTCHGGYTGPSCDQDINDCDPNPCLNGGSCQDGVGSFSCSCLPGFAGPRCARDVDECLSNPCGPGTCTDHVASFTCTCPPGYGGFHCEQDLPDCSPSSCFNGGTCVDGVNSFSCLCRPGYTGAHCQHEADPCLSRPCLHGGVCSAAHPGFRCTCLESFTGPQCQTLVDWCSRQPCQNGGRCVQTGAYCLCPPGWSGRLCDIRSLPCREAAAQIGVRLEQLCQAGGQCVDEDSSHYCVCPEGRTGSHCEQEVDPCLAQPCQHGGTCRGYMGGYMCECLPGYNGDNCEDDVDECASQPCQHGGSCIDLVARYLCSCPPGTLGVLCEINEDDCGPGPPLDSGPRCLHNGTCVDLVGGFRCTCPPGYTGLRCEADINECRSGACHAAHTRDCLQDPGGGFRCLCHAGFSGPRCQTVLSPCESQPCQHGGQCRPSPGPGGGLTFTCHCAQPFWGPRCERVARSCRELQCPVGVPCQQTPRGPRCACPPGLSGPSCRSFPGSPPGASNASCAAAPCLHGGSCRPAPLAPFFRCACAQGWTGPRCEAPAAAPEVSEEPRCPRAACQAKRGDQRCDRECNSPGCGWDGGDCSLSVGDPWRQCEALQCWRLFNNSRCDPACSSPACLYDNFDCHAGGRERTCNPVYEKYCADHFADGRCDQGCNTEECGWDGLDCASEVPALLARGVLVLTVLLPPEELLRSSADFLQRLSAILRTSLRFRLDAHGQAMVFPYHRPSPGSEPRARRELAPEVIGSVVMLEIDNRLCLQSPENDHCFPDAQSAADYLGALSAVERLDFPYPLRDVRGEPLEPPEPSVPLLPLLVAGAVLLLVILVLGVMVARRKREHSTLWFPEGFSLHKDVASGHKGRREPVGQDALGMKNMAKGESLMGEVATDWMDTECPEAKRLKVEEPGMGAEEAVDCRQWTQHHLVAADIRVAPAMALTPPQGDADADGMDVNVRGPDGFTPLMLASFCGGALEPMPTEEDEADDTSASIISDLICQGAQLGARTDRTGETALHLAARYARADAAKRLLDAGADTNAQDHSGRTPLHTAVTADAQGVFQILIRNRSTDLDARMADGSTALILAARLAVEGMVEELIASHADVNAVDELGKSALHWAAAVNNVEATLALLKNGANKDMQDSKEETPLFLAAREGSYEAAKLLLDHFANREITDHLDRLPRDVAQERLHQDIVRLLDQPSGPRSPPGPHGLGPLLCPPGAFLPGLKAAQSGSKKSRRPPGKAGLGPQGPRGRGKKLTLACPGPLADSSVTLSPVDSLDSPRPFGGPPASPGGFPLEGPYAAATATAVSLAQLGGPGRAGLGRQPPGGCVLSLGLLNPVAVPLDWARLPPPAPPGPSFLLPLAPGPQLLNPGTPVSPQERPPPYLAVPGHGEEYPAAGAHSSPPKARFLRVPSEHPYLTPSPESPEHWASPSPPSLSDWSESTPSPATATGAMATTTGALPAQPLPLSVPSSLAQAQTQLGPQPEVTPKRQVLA

In the case of C=CCC(OC(C)=O)[C@@H]1[C@@H](N(Cc2cccc3ccccc23)C(=O)c2cccc3ccccc23)c2cc(OCCCO)ccc2N1C(=O)Cc1ccc(OC)cc1 (stereo not given in full), the composite z-score [1] was -0.0733, the composite z-score [2] was -0.136 and the composite z-score [3] was -0.0569. The composite z-score [4] was 0.108, the composite z-score [5] was 0.568 and the composite z-score [6] was 0.123. For the same molecule, the composite z-score [7] was 0.193, the z-score [8] was -1.64 (inactive) and the composite z-score [9] was 0.03. For the same molecule, the composite z-score [10] was -0.0994, the composite z-score [11] was 0.435 and the z-score [12] was -1.17 (inactive). The z-score [13] was -1.59 (inactive), the z-score [14] was -0.8 (inactive) and the composite z-score [15] was 1.52. The z-score [16] was 2.09 (inactive), the composite z-score [17] was -0.121 and the composite z-score [18] was 0.0439. For the same molecule, the composite z-score [19] was 0.171 and the composite z-score [20] was 0.0073.
With C=CCN1C(=O)[C@@]2(O[C@@H](CCn3cc(CCO)nn3)[C@H]([Si](C)(C)c3ccc(OC)cc3)[C@H]2C)c2cc(NC(=O)c3ccc(OC)cc3)ccc21 the composite z-score [1] was -0.0186, the composite z-score [2] was 0.463 and the composite z-score [3] was -0.0493. It also gave a composite z-score [4] of 0.051, a composite z-score [5] of 0.0039 and a composite z-score [6] of 0.457. For the same molecule, the composite z-score [7] was 0.672, the z-score [8] was -2.22 (inactive) and the composite z-score [9] was 0.309. The composite z-score [10] was -0.0994, the composite z-score [11] was 1.49 and the z-score [12] was -0.0986 (inactive). For the same molecule, the z-score [13] was -1.27 (inactive), the z-score [14] was -0.738 (inactive) and the composite z-score [15] was 0.674. The z-score [16] was 1.31 (inactive), the composite z-score [17] was -0.0985 and the composite z-score [18] was 1.04. The composite z-score [19] was 0.742 and the composite z-score [20] was -0.0895.
In the case of C=CCOC(=O)[C@H]1[C@@H]2C(=O)O[C@@H](c3ccccc3)[C@@H](c3ccccc3)N2[C@@H](c2ccc(OCCOC(=O)[C@H]3C[C@H]4C(=O)N5CCC[C@H]5C(=O)N4[C@H]3c3cccc(OCCO)c3)cc2)[C@]12C(=O)Nc1ccccc12, the composite z-score [1] was -0.113, the composite z-score [2] was 0.984 and the composite z-score [3] was -0.147. The composite z-score [4] was 0.363, the composite z-score [5] was 0.0945 and the composite z-score [6] was 1.06. For the same molecule, the composite z-score [7] was 1.24, the z-score [8] was 0.176 (inactive) and the composite z-score [9] was 0.406. The composite z-score [10] was -0.182, the composite z-score [11] was 1.53 and the z-score [12] was 0.766 (inactive). The z-score [13] was -0.347 (inactive), the z-score [14] was 2.43 (inactive) and the composite z-score [15] was 2.04. The z-score [16] was 1.83 (inactive), the composite z-score [17] was 0.103 and the composite z-score [18] was 1.54. The composite z-score [19] was 1.04 and the composite z-score [20] was -0.0828.
Molecule O=C1O[C@H](c2ccccc2)[C@H](c2ccccc2)N2[C@H]1[C@@H](C(=O)NC[C@H](O)c1ccccc1)[C@]1(C(=O)Nc3ccc(C#CC4(O)CCCCCC4)cc31)[C@H]2c1ccc(O)cc1 has a composite z-score [1] of 0.0879, a composite z-score [2] of 0.705 and a composite z-score [3] of -0.0529. For the same molecule, the composite z-score [4] was 0.676, the composite z-score [5] was 1.47 and the composite z-score [6] was 1.62. For the same molecule, the composite z-score [7] was 1.34, the z-score [8] was -0.0847 (inactive) and the composite z-score [9] was 0.837. For the same molecule, the composite z-score [10] was 0.131, the composite z-score [11] was 1.58 and the z-score [12] was -0.307 (inactive). The z-score [13] was -1.14 (inactive), the z-score [14] was 0.393 (inactive) and the composite z-score [15] was 1.41. The z-score [16] was 1.69 (inactive), the composite z-score [17] was 0.113 and the composite z-score [18] was 0.927. The composite z-score [19] was 1.1 and the composite z-score [20] was 0.0425.
For O=C(O)[C@H]1C[C@H]2C(=O)NCC(=O)N2[C@H]1c1cccc(OCCO)c1, the composite z-score [1] was 2.86, the composite z-score [2] was 0.942 and the composite z-score [3] was 0.0568. The composite z-score [4] was -0.213, the composite z-score [5] was 0.29 and the composite z-score [6] was 1.41. The composite z-score [7] was 0.986, the z-score [8] was 5.62 (inactive) and the composite z-score [9] was 1.98. The composite z-score [10] was 0.745, the composite z-score [11] was 1.23 and the z-score [12] was -1.63 (inactive). The z-score [13] was -2.01 (inactive), the z-score [14] was -1.11 (inactive) and the composite z-score [15] was 1.51. The z-score [16] was 2.5 (inactive), the composite z-score [17] was 0.0889 and the composite z-score [18] was 0.0133. For the same molecule, the composite z-score [19] was 0.446 and the composite z-score [20] was 0.108.
Molecule CCN(CC)c1ccc(N2CC=CC34O[C@@H]5C=CCOC(=O)[C@@H]5[C@H]3C(=O)N(C(C)CO)[C@@H]4C2=O)cc1 (stereo not given in full) has a composite z-score [1] of 0.652, a composite z-score [2] of -0.893 and a composite z-score [3] of -0.171. It also gave a composite z-score [4] of -0.784, a composite z-score [5] of -1.58 and a composite z-score [6] of 0.392. The composite z-score [7] was 0.344, the z-score [8] was 0.403 (inactive) and the composite z-score [9] was -0.278. For the same molecule, the composite z-score [10] was -0.0296, the composite z-score [11] was -1.48 and the z-score [12] was -0.185 (inactive). The z-score [13] was -1.4 (inactive), the z-score [14] was -0.8 (inactive) and the composite z-score [15] was -0.151. The z-score [16] was 1.7 (inactive), the composite z-score [17] was -0.0592 and the composite z-score [18] was -1.39. The composite z-score [19] was -0.894 and the composite z-score [20] was -0.252.
Molecule COc1ccc([Si](C)(C)[C@H]2[C@H](CCO)O[C@@]3(C(=O)N(Cc4ccc(N5C(=O)c6cccc7cccc5c67)cc4)c4ccccc43)[C@@H]2C)cc1 has a composite z-score [1] of 0.633, a composite z-score [2] of -0.213 and a composite z-score [3] of -0.0692. It also gave a composite z-score [4] of -0.397, a composite z-score [5] of -0.831 and a composite z-score [6] of 1.1. The composite z-score [7] was 0.657, the z-score [8] was -4.45 (inactive) and the composite z-score [9] was 0.025. For the same molecule, the composite z-score [10] was -0.261, the composite z-score [11] was 0.126 and the z-score [12] was 0.341 (inactive). For the same molecule, the z-score [13] was 0.472 (inactive), the z-score [14] was 26 (active) and the composite z-score [15] was 0.589. The z-score [16] was 2.02 (inactive), the composite z-score [17] was -0.169 and the composite z-score [18] was -0.688. The composite z-score [19] was -0.601 and the composite z-score [20] was -0.272.
For C=C(COC)C(=O)CC[C@H](OC(=O)c1cccnc1)c1cccc(OCCO)c1, the composite z-score [1] was 0.822, the composite z-score [2] was 1.9 and the composite z-score [3] was 0.119. The composite z-score [4] was 0.833, the composite z-score [5] was -0.381 and the composite z-score [6] was -0.318. For the same molecule, the composite z-score [7] was 0.0423, the z-score [8] was 0.0417 (inactive) and the composite z-score [9] was 0.331. For the same molecule, the composite z-score [10] was 0.503, the composite z-score [11] was 1.36 and the z-score [12] was 1.25 (inactive). The z-score [13] was -0.231 (inactive), the z-score [14] was 1.56 (inactive) and the composite z-score [15] was 0.241. For the same molecule, the z-score [16] was 1.18 (inactive), the composite z-score [17] was 0.649 and the composite z-score [18] was 1.29. The composite z-score [19] was 0.176 and the composite z-score [20] was 0.431.
C=C(CCCC)/C(=C/C[C@@H](OC(=O)c1ccncc1)c1ccc(OCCO)cc1)c1cnc2ccccc2c1 showed a composite z-score [1] of 0.201, a composite z-score [2] of 0.379 and a composite z-score [3] of 0.0166. The composite z-score [4] was 1.19, the composite z-score [5] was 1.48 and the composite z-score [6] was 0.227. The composite z-score [7] was 0.841, the z-score [8] was -0.723 (inactive) and the composite z-score [9] was 0.265. The composite z-score [10] was -0.176, the composite z-score [11] was 1.52 and the z-score [12] was 0.594 (inactive). The z-score [13] was -1.59 (inactive), the z-score [14] was 0.524 (inactive) and the composite z-score [15] was 0.447. For the same molecule, the z-score [16] was 1.48 (inactive), the composite z-score [17] was -0.0523 and the composite z-score [18] was 1.72. The composite z-score [19] was 1.06 and the composite z-score [20] was -0.0243.
